Measurements published in PubChem BioAssay.
Calls of active or inactive are those of the source.

Experiment: E. coli DRC41 culture turbidity changes, primary screen, E. coli filamentation inducer project, strain DRC41, OD650, 48 h (AID 1152);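 also: E. coli MC1000 strain DRC41 lacking acrAB efflux pump and sulA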
Details: E. coli DRC41 (acrAB sulA), higher = more signal, called active from +8 up or from −8 down

z-score, inactive:
CC1CC/C=C\[C@H]2OC34C=CCN(Cc5ccccc5)C(=O)[C@H]3N(CCCCCO)C(=O)[C@@H]4C2C(=O)O1 (stereo partly specified) -0.94
COCCOC(=O)N1C(=O)[C@@]2(c3cc(C#CCNC(N)=O)ccc31)[C@H](C(=O)N1CCc3cc(OC)c(OC)cc3C1)[C@H]1C(=O)O[C@H](c3ccccc3)[C@H](c3ccccc3)N1[C@@H]2c1ccc(OCCO)cc1 1.3
O=C1OCCC/C=C\[C@H]2OC34C=CCN(Cn5nnc6ccccc65)C(=O)[C@H]3N(CCCCCO)C(=O)[C@@H]4C12 (stereo partly specified) 0.246
O=C(O)[C@@]1(Cc2ccccc2)N=C(c2ccc(OCCCO)cc2)O[C@H]1c1ccccc1 0.922
Cc1ccc(S[C@]2(C(=O)NC3CC3)CC(=O)N(C3CCCCC3)[C@@H]2c2ccc(CO)cc2I)cc1 0.639
O=C/C=C/c1ccc2c(c1)OCO2 0.586
CC(C)(C)OC(=O)CC[C@@]1(C(=O)O)N=C(c2ccc(OCCCO)cc2)O[C@@H]1c1ccccc1N=[N+]=[N-] 0.592
COCCOC(=O)N1C(=O)[C@@]2(c3cc(C#CCC(C(=O)OC)C(=O)OC)ccc31)[C@H](C(=O)N1CCN(c3ncccn3)CC1)[C@H]1C(=O)O[C@H](c3ccccc3)[C@H](c3ccccc3)N1[C@@H]2c1ccc(OCCO)cc1 3.02
COCCOC(=O)N1C(=O)[C@@]2(c3cc(C#CCC(C(=O)OC)C(=O)OC)ccc31)[C@H](c1ccc(O)cc1)N1[C@H](c3ccccc3)[C@H](c3ccccc3)OC(=O)[C@H]1[C@@H]2C(N)=O -0.648
C=CCOC(=O)[C@@H]1[C@H]2C(=O)O[C@H](c3ccccc3)[C@H](c3ccccc3)N2[C@H](c2ccc(OCCOC(=O)[C@@H]3C[C@@H]4C(=O)NCC(=O)N4[C@@H]3c3cccc(OCCO)c3)cc2)[C@@]12C(=O)Nc1ccc(I)cc12 -0.407
C#CCN(C(/C=C/c1ccccc1)CO)C(C(=O)O)c1ccccc1 (stereo unspecified) 1.86
COC(=O)[C@@]1(Cc2ccc(F)cc2)[C@H]2c3cc(C(=O)N4CCCC4)n(Cc4cccc5ccccc45)c3C[C@H]2CN1C(=O)c1ccccc1 -2.25
CC(C)CNC(=O)[C@@H]1c2ccccc2C(=O)N(Cc2cc(C(F)(F)F)cc(C(F)(F)F)c2)[C@H]1c1ccc(CO)cc1 0.808
COc1cc2c(cc1OC)CN(C(=O)[C@@H]1[C@H]3C(=O)O[C@H](c4ccccc4)[C@H](c4ccccc4)N3[C@H](c3ccccc3OCCO)[C@@]13C(=O)Nc1ccc(C#CCNC(N)=O)cc13)CC2 0.97
COC(=O)c1ccc(C(O)C2C=CC3C(=O)N(c4ccccc4)C(=O)C3N2Nc2ccc(C#N)cc2)o1 (stereo unspecified) -0.855
CC(=O)NCCCC[C@@H]1NC(=O)[C@@H]2C[C@H](C(=O)NCCCCCCNC(=O)CS)[C@H](c3ccc(O)cc3)N2C1=O -0.644
O=c1cccc(C=Cc2ccccc2)o1 0.465
COc1ccc([Si](C)(C)[C@@H]2[C@@H](CC(=O)N3CCC[C@H]3CO)O[C@]3(C(=O)N(C)c4c(Br)cc(C)cc43)[C@H]2C)cc1 -0.674
CC(C)N1C(=O)[C@@]2(c3ccc([N+](=O)[O-])cc3)CC(=O)N(CC34CC5CC(CC(C5)C3)C4)[C@@H]2c2ccc(CO)cc21 0.0258
COC(=O)[C@@]1(Cc2ccccc2)N=C(c2ccc(OCCCO)cc2)O[C@H]1c1ccccc1N=[N+]=[N-] 0.388
N#Cc1ccc(NN2C(C(O)c3ccc([N+](=O)[O-])cc3)C=CC3C(=O)N(c4ccccc4)C(=O)C32)cc1 (stereo unspecified) -2.18
[N-]=[N+]=Nc1ccccc1[C@@H]1OC(c2ccc(OCCCO)cc2)=N[C@]1(CCS(=O)(=O)c1ccccc1)C(=O)N1CCOCC1 0.325
O=C(O)[C@H]1C[C@H]2C(=O)NCC(=O)N2[C@H]1c1ccc(O)cc1 1.55
O=c1cccc(CCc2ccccc2)o1 -1.21
CCN(CC)c1ccc(N2CC=CC34O[C@@H]5C=CCCOC(=O)C5[C@H]3C(=O)N(CCCCCO)[C@@H]4C2=O)cc1 (stereo partly specified) 2.82
COCCCNC(=O)[C@@]1(c2ccc([N+](=O)[O-])cc2)CC(=O)N(CC23CC4CC(CC(C4)C2)C3)[C@@H]1c1ccc(CO)cc1 0.697
[N-]=[N+]=NCc1ccccc1C[C@]1(C(=O)NCC(O)CO)N=C(c2ccc(OCCCO)cc2)O[C@H]1c1ccccc1N=[N+]=[N-] (stereo partly specified) 0.801
[N-]=[N+]=NCc1ccccc1[C@@H]1OC(c2ccc(OCCCO)cc2)=N[C@]1(Cc1ccccc1N=[N+]=[N-])C(=O)NCc1ccccc1 -2.95
O=C1OCC=C[C@H]2OC34C=CCN(c5ccc(Cl)cc5)C(=O)[C@H]3N(CCCCCCO)C(=O)[C@@H]4[C@@H]12 (stereo partly specified) 0.49
CC(C)C[C@@H]1NC(=O)[C@H]2C[C@@H](C(=O)NCCCCCNC(=O)CS)[C@@H](c3cccc(OCCO)c3)N2C1=O -0.586
COC(=O)[C@@]1(Cc2ccccc2)[C@H]2c3cc(C(=O)N4CCCC4)n(Cc4ccc(C)o4)c3C[C@H]2CN1C(=O)c1ccccc1 -1.71
O=C1c2ccccc2[C@@]2(Cc3ccccc3N(Cc3ccccc3)C2=O)[C@H](c2ccc(CO)cc2)N1C1CCCCC1 0.414
COc1ccccc1CN1C(=O)c2ccccc2[C@@H](C(=O)NCCN2CCOCC2)[C@@H]1c1ccc(CO)cc1 -0.0157
COc1cccc(C(=O)O[C@H]2CC[C@]3(C)C4=C(CCC3C2(C)C)[C@]2(C)CC[C@H]([C@H](C)CCCC(C)C)[C@@]2(C)CC4)c1 (stereo partly specified) 3.47
C[C@H]1NC(=O)[C@H](Cc2ccccc2)NC(=O)[C@@]23C(=O)N[C@@H](Cc4ccccc4)C2[C@H](C)[C@@]2(C)O[C@H]2C3/C=C/C/C=C\CNC1=O (stereo partly specified) 0.806
CS(=O)(=O)CCOC(=O)C1=CC(CCCO)=CC(c2cccs2)N(Cc2cc3c(cc2Br)OCO3)C=C1C(=O)OCCS(C)(=O)=O (stereo unspecified) 0.702
